# Source: PubChem BioAssay (several laboratories)
# Hits are enriched below; roughly 1.6% of the tested compounds scored in any of these assays.
# DSG3 Ab inh – human desmoglein-3 autoantibody binding inhibition | binding (percent of control), % at 10 µM | P32926 | AID 588358 | DSG3-coupled beads, scFv-anti-DSG3-GFP binding, flow cytometry; stronger effect = lower value | 310,000 tested, 0.48% active;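 active = binding more than 3 SD below its plate's average and above zero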;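 also: hits lower antibody fragment binding to DSG3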
# Target sequence (P32926 whole entry, looked up, the tested form may be a part): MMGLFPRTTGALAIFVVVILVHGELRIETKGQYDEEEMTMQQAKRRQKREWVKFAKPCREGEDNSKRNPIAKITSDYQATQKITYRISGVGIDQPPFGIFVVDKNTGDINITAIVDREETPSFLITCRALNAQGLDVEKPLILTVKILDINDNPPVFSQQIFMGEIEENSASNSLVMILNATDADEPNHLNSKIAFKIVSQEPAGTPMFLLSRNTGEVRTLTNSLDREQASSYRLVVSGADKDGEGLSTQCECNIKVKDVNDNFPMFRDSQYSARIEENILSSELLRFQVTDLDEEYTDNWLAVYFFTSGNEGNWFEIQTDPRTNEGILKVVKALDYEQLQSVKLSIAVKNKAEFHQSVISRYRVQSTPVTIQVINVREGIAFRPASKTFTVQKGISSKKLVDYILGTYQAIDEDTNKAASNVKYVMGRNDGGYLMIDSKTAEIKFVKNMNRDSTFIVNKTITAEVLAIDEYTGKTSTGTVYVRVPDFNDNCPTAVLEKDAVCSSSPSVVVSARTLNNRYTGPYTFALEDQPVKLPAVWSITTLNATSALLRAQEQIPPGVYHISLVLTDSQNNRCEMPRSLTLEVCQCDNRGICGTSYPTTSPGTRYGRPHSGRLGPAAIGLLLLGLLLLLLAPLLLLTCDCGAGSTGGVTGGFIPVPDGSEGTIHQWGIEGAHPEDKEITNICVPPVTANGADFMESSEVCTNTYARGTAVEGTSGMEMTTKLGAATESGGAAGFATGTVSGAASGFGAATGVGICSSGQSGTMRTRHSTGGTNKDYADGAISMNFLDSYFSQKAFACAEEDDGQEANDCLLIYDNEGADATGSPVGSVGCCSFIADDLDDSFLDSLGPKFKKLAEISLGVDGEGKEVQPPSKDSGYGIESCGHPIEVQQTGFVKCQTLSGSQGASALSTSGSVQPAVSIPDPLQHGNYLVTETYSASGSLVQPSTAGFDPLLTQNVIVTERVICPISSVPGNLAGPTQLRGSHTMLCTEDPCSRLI
# VLA-4 inh – inhibition in a human VLA-4 binding assay; inhibition, % (about 7 µM as worked out from the volumes in the protocol); AID 2557; 330,000 tested, 0.2% active; VLA-4 expressing cells, ligand binding flow cytometry; P13612; in the data active = inhibition above about 50%
# GASC-1 inh – human JMJD2C demethylase inhibition; GST-JMJD2C(1-420) H3K9me3 demethylation, DELFIA europium; Q9H3R0; inhibition, % at 2.35 µM; 330,000 tested, 0.069% active; AID 2099;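 active = more than half of a compound's replicate wells show inhibition beyond 50%, single wells judged on their own value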;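 also: signal counts dimethyl H3K9 product captured on neutravidin plate; 0% = median of DMSO wells and 100% = 0.3 times that DMSO median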
# PREPL inhibitor – inhibitors of human prolyl oligopeptidase-like enzyme PREPL; 320,000 tested, 0.68% active; inhibition, % at 5.96 µM; recombinant PREPL, fluorescence polarization activity-based probe; Q4J6C6; in the data active = inhibition above about 43%;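 also: 0% = enzyme with DMSO and 100% = wells lacking enzyme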
# GRK2 aptamer HTS – inhibitors of human GRK2 displacing RNA aptamer. AID 488847. bead flow cytometry, FAM-aptamer displacement from GRK2. 330,000 tested, 0.59% active. P25098. inhibition of aptamer binding, % at 10 µM;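 active = inhibition of aptamer binding above 40%, roughly 3 SD of noise, on plates passing a quality check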;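 also: median bead fluorescence of bound FAM aptamer so fluorescent compounds give negative values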
# GRK2 inh confirm – human GRK2 inhibition confirmation, cherry pick 1 | AID 504451 | shares compounds with GRK2 aptamer HTS | 2,000 tested, 4% active | bead-bound GRK2, FAM-aptamer displacement, flow cytometry | aptamer displacement, % at 10 µM;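 active = aptamer displacement above 40%, near three times the noise of non-fluorescent compounds, on plates passing quality checks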;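 also: negative values mostly reflect intrinsic compound fluorescence rather than true enhancement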
# Aptamer quench 1 – counter-screen for GRK2 aptamer inhibitors: fluorescent aptamer quenchers. shares compounds with GRK2 aptamer HTS. Fluorescent RNA aptamer beads, quenching, flow cytometry; stronger effect = higher value. fluorescence change (kMESF span), kMESF (concentration not given with the values). 110 tested, under 10 active. AID 504521;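 active = compounds whose bead fluorescence drops by more than 37 kMESF across the dose range, marking them as dye quenchers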
# FAM quench CP1 – quenches fluorescent RNA aptamer, GRK2 hit artifact | 2,000 tested, under 10 active | Carboxyfluorescein RNA aptamer on beads, flow cytometry quenching; stronger effect = lower value | shares compounds with GRK2 aptamer HTS | fluorescence response (% of DMSO), % at 10 µM;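 active = compounds that quench the bead-bound fluorescent RNA probe, cutting fluorescence to under half of the solvent control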;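 also: counterscreen run without GRK2 so only probe quenching by compound is measured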
# GRK2 CP2 – confirmation of human GRK2 inhibitors binding RNA aptamer site | shares compounds with GRK2 aptamer HTS | bead-bound GRK2, FAM-aptamer displacement, flow cytometry | inhibition of aptamer binding, % at 10 µM | 360 tested, under 10 active | AID 504782;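 active = inhibition of aptamer binding above 40%, about triple the noise seen with nonglowing compounds, on plates passing quality control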;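 also: negative values mostly come from compounds that fluoresce themselves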
# FAM quench CP2 – aptamer fluorescence quenching in GRK2 counter-screen. shares compounds with GRK2 aptamer HTS. carboxyfluorescein RNA aptamer beads, flow cytometry quenching; stronger effect = lower value. fluorescence response vs DMSO, % at 10 µM. 360 tested, under 10 active. AID 588494;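 active = response vs DMSO under 50%, meaning signal dropped by over half, treated as fluorescence quencher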;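 also: labelled aptamer on streptavidin beads without GRK2 as a quench counter-screen; 100% = bead fluorescence of DMSO wells and lower means quenching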
# FAM quench PS1 – counter-screen for GRK2 aptamer binding inhibitors: aptamer fluorescence quenching; shares compounds with GRK2 aptamer HTS; Bead-bound FAM RNA aptamer fluorescence quenching, flow cytometry; stronger effect = lower value; fluorescence ratio to DMSO, % at 11.1 µM; 35 tested, under 10 active;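 active = compounds that dim the fluorescent label, raw bead signal shifting by over 33 units between lowest and highest dose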
# An asterisk follows results filed as active; i = inactive; · = not tested or not shown.
SMILES,DSG3 Ab inh,VLA-4 inh,GASC-1 inh,PREPL inhibitor,GRK2 aptamer HTS,GRK2 inh confirm,FAM quench CP1,others
Fc1ccc(CSc2nnc3ccc(-c4ccncc4)nn23)cc1,99,-3,2,13,0,·,·,
COc1ccc(N2CCN(C3CCCN(C(=O)CN4CCOC4=O)C3)CC2)cc1 (stereo not drawn),99,-3,5,7,20,·,·,
S=C(NCCc1ccccc1)N1CCc2ccccc2C1,114,-8,5,-15,95*,-8,100,
O=C(c1cccs1)N1CCN(Cc2nc3ccccc3c(=O)[nH]2)CC1,98,-3,-1,5,5,·,·,GRK2 CP2=-9;FAM quench CP2=98
O=C(NC1CCC(O)CC1)c1cc(-c2ccc(Cl)cc2)nc2ccccc12 (stereo not drawn),·,13,1,-6,1,·,·,
CCOc1ccccc1NC(=O)CCS(=O)(=O)c1cccc2nonc12,·,0,-3,-2,2,·,·,GRK2 CP2=i;FAM quench CP2=107
COc1ccc(OC)c(S(=O)(=O)N2CCN(c3c(C)cccc3C)CC2)c1,105,3,-1,-6,95*,-1,101,
CCCCN1CC(O)=C(c2nc(-c3ccc(Br)cc3)cs2)C1=N,98,3,8,2,0,·,·,
CC(=O)NCc1nnc2c3ccccc3c(-c3ccccc3)nn12,102,-4,-6,4,0,·,·,
CC1CN(S(=O)(=O)c2cccc(C(=O)Nc3ccc(S(=O)(=O)NC4=NCCCCC4)cc3)c2)CC(C)O1 (stereo not drawn),101,-11,-16,22,0,-3,98,
Cc1cccc(C)c1NC(=O)CNC(=O)C1CCCN(C(=O)c2ccc(Cl)cc2)C1 (stereo not drawn),101,3,6,9,2,·,·,
Cc1cc2ccccc2n1CCNC(=O)c1cccs1,61*,2,-4,22,98*,81*,88,Aptamer quench 1=28;FAM quench PS1=100
Fc1ccc2nc(N3CCOCC3)sc2c1,·,-6,-29,-7,0,·,·,
O=c1c2ccccc2sn1-c1cc(S(=O)(=O)N2CCOCC2)ccc1N1CCCC1,72,1,0,0,5,·,·,
O=C(c1cccc(F)c1)N1CCN(c2cccc(C(F)(F)F)c2)CC1,·,-19,2,7,60*,1,94,
Cc1cc2cc(CN3C(=O)c4ccccc4C3=O)ccc2n1C,102,-25,-9,20,46*,34,95,
Cc1ccc(S(=O)(=O)Nc2c(C)n(C)n(-c3ccccc3)c2=O)cc1C(=O)NCc1ccccn1,·,4,-4,13,0,·,·,
CCOc1cc(/C=N/Nc2nc(N3CCCC3)nc(N3CCCC3)n2)ccc1O,97,-21,-8,6,2,·,·,
COCc1cc(C)nc(N/N=C/c2ccc(Cl)c(Cl)c2)c1C#N,101,13,-12,0,85*,2,101,
Cc1ccc(S(=O)(=O)N2CCN(C(=O)CC(C)n3cncn3)CC2)cc1C (stereo not drawn),102,8,4,19,0,·,·,
O=C(NCc1ccco1)c1nc2nc(-c3cccs3)cc(C(F)(F)F)n2n1,96,-13,-1,13,42*,2,99,
CN(CCO)C(=O)c1c(NC(=O)c2ccccc2)sc2c1CCCC2,99,-40,-2,-6,42*,1,95,
O=C(O)c1ccc(-c2ccc(/C=c3/sc4nc5ccccc5n4c3=O)o2)cc1Cl,289,-54,1,2,80*,60*,94,Aptamer quench 1=10
O=C(O)Cn1nnc(-c2cccs2)n1,107,-1,1,14,89*,-2,100,
NC(=O)c1ccsc1NC(=O)COC(=O)c1ccccn1,95,2,-19,10,0,·,·,
SMILES,DSG3 Ab inh,VLA-4 inh,GASC-1 inh,PREPL inhibitor,GRK2 aptamer HTS,GRK2 inh confirm,FAM quench CP1,others
C=CCC[C@H](Cc1ccc(F)cc1)C(=O)OC[C@H](C)NC(=O)[C@@H](CC=C)CC(=O)N[C@H](CO)Cc1ccccc1,105,-12,7,28,0,·,·,
CCOC(=O)c1oc2c(C)c(O)ccc2c(=O)c1-c1nncn1-c1ccccc1,·,22,20,2,75*,-2,102,
c1ccc2c(c1)CSc1ccccc1N2,107,2,-11,20,97*,-4,97,
Cc1ccc(C(=O)Nc2cccc(C(F)(F)F)c2)cc1NC(=O)c1csc(-c2ccncc2)n1,108,20,5,-2,0,2,96,
COc1ccccc1NS(=O)(=O)c1cccc(C(=O)OCC(=O)NC2CC2)c1,104,-3,6,-8,59*,-17,95,
COc1ccc(NC(=O)c2ccc(-c3ccc([N+](=O)[O-])cc3)o2)cc1OC,94,-17,3,29,2,·,·,
CSCCC(NC(=O)c1ccc([N+](=O)[O-])cc1Cl)C(=O)OCC(=O)C12CC3CC(CC(C3)C1)C2 (stereo not drawn),88,4,-13,-15,2,·,·,
CCOc1ccc(N2C(=O)C3CCCN3C2=S)cc1 (stereo not drawn),100,-14,4,-1,2,·,·,
Cc1ccccc1Cc1c(C)nc2nc(SCC(=O)NCCCN3CCCCC3)nn2c1C,109,4,-17,1,0,·,·,
C=CCNC(=O)c1ccccc1NS(=O)(=O)c1ccc(OC)c(C(=O)N2CCOCC2)c1,108,2,4,-7,0,·,·,
Cc1ccc(CN2CCC(n3nccc3NC(=O)C3CCOC3)CC2)cc1C (stereo not drawn),·,-7,7,6,10,·,·,
NS(=O)(=O)c1ccc(NC(=S)N2CCN(c3ccccc3Cl)CC2)cc1,99,16,3,2,48*,·,·,GRK2 CP2=2;FAM quench CP2=334
Cc1nnc(SCC(=O)NC(=O)Nc2ccc3c(c2)OCCO3)n1N,101,-6,-2,-3,46*,1,100,
CC[C@@H](C)[C@H](NC(=O)Cc1c(C)c2c(cc(C)c3c(C)coc32)oc1=O)C(=O)O,97,3,1,·,0,·,·,
CCOC(=O)/C(C#N)=C\c1cc(C)n(-c2ccccc2)c1C,102,-2,8,-5,1,·,·,
